According to PubChem BioAssay (EPA / NIEHS):
Activity calls are given as the source filed them. The calls were made as follows: active = hit-call score of the fitted dose curve at least 0.9, where 1 is the maximum; inactive = score below 0.9.

Tests used:
[1] = read-out: Monokine induced gamma interferon (MIG), CXCL9 (gene 4283); assay: BSK_hDFCGF_MIG: BioMAP Diversity Plus: hDFCGF Assay for Monokine induced gamma interferon (MIG) Biomarker Activity (AID 2283063); details: primary human foreskin fibroblasts; actives raise or lower the signal
Procedure, shortened: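 Endpoint derived by bidirectional fitting relative to DMSO; MIG quantified via ELISA in primary human foreskin fibroblasts harvested 24 h after dosing.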

[2] = read-out: Matrix Metallopeptidase 1 (MMP1), MMP1 (gene 4312); assay: BSK_hDFCGF_MMP1: BioMAP Diversity Plus: hDFCGF Assay for Matrix Metallopeptidase 1 (MMP1) Biomarker Activity (AID 2283064); details: primary human foreskin fibroblasts; actives raise or lower the signal
Procedure, shortened: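 MMP1 levels quantified by ELISA 24 h after dosing human dermal fibroblast cultures, with parallel SRB total-protein staining for overt cytotoxicity. Data fitted in both directions against DMSO baseline.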

[3] = read-out: Vascular cell adhesion molecule 1 (VCAM1), VCAM1 (gene 7412); assay: BSK_hDFCGF_VCAM1: BioMAP Diversity Plus: hDFCGF Assay for Vascular cell adhesion molecule 1 (VCAM1) Biomarker Activity (AID 2283065); details: primary human foreskin fibroblasts; actives raise or lower the signal;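 as to AC50: VCAM-1 protein level quantified by ELISA after 24 h chemical exposure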
Procedure, shortened: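 Measured after 24 h chemical treatment of primary human skin fibroblasts, VCAM-1 was detected by ELISA and concentration-response analysed in both directions versus DMSO vehicle.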

[4] = read-out: Plasminogen activator inhibitor-1 (PAI1), SERPINE1 (gene 5054); assay: BSK_hDFCGF_PAI1: BioMAP Diversity Plus: hDFCGF Assay for Plasminogen activator inhibitor-1 (PAI1) Biomarker Activity (AID 2283066); details: primary human foreskin fibroblasts; actives raise or lower the signal
Procedure, shortened: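 PAI-1 levels in human dermal foreskin fibroblasts were quantified by ELISA 24 h after dosing, with gain or loss analysed against DMSO. Overt cytotoxicity was checked by sulforhodamine B total-protein staining in parallel cultures.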

[5] = read-out: Interferon-gamma inducible Protein 10 (IP10), CXCL10 (gene 3627); assay: BSK_KF3CT_IP10: BioMAP Diversity Plus: KF3CT Assay for Interferon-gamma inducible Protein 10 (IP10) Biomarker Activity (AID 2283068); details: primary human keratinocytes with fibroblasts; actives raise or lower the signal
Procedure, shortened: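 Signal is secreted/surface IP-10 by ELISA in a human primary skin co-culture of keratinocytes and foreskin fibroblasts, taken 24 h post-dosing; DMSO served as negative control.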

[6] = BSK_KF3CT_SRB: Viability Assessment in the BioMAP Diversity Plus: KF3CT Assay (AID 2283069); details: primary human keratinocytes with fibroblasts;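 also: read 24 h after compound addition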
Procedure, shortened: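 Cytotoxicity was gauged by SRB staining (0.1% SRB, 10% TCA fixation, 560 nm) of parallel cultures at 24 h. The cells were primary human skin keratinocytes co-cultured with fibroblasts, and activity was fitted in both directions against DMSO.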

[7] = read-out: Interleukin-1 alpha (IL1a), IL1A (gene 3552); assay: BSK_KF3CT_IL1a: BioMAP Diversity Plus: KF3CT Assay for Interleukin-1 alpha (IL1a) Biomarker Activity (AID 2283070); details: primary human keratinocytes with fibroblasts; actives raise or lower the signal
Procedure, shortened: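 IL-1a was detected by ELISA 24 h after chemical treatment of a co-culture of human skin keratinocytes and foreskin fibroblasts. Gain or loss of signal was fitted against the DMSO baseline.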

[8] = read-out: TIMP metallopeptidase inhibitor 2 (TIMP2), TIMP2 (gene 7077); assay: BSK_KF3CT_TIMP2: BioMAP Diversity Plus: KF3CT Assay for TIMP metallopeptidase inhibitor 2 (TIMP2) Biomarker Activity (AID 2283071); details: primary human keratinocytes with fibroblasts; actives raise or lower the signal
Procedure, shortened: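 TIMP-2 measured by ELISA at 24 h in human keratinocyte/fibroblast primary co-cultures exposed to chemicals. Both increases and decreases were fitted against DMSO. Parallel cultures were stained with SRB for total protein as an overt-cytotoxicity check.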

[9] = read-out: Transforming growth factor beta 1 (TGFb1), TGFB1 (gene 7040); assay: BSK_KF3CT_TGFb1: BioMAP Diversity Plus: KF3CT Assay for Transforming growth factor beta 1 (TGFb1) Biomarker Activity (AID 2283072); details: primary human keratinocytes with fibroblasts; actives raise or lower the signal
Procedure, shortened: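 ELISA quantifies TGF-b1 at 24 h post-dose in a primary human skin co-culture of keratinocytes and fibroblasts, with gain or loss judged against DMSO. Parallel SRB total-protein staining flags overt cytotoxicity.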

[10] = read-out: C-C motif chemokine 2 (Homo sapiens) (UniProt P13500); assay: BSK_KF3CT_MCP1: BioMAP Diversity Plus: KF3CT Assay for Monocyte Chemoattractant Protein 1 (MCP1/CCL2) Biomarker Activity (AID 2283073); details: primary human keratinocytes with fibroblasts; actives raise or lower the signal
Procedure, shortened: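 Biomarker MCP-1 is measured by ELISA in primary human keratinocytes co-cultured with foreskin fibroblasts, 24 h after chemical treatment; DMSO serves as the negative control and activity baseline.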

[11] = read-out: Matrix Metallopeptidase 9 (MMP9), MMP9 (gene 4318); assay: BSK_KF3CT_MMP9: BioMAP Diversity Plus: KF3CT Assay for Matrix Metallopeptidase 9 (MMP9) Biomarker Activity (AID 2283074); details: primary human keratinocytes with fibroblasts; actives raise or lower the signal;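 as to AC50: MMP9 protein level quantified by ELISA in the co-culture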
Procedure, shortened: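 MMP-9 quantified by ELISA after 24 h chemical treatment of primary human skin keratinocyte/fibroblast co-cultures; gain or loss fitted against DMSO, with parallel SRB staining (0.1% SRB, 560 nm) for overt cytotoxicity.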

[12] = read-out: urokinase plasminogen activator (uPA), PLAU (gene 5328); assay: BSK_KF3CT_uPA: BioMAP Diversity Plus: KF3CT Assay for urokinase plasminogen activator (uPA) Biomarker Activity (AID 2283075); details: primary human keratinocytes with fibroblasts; actives raise or lower the signal
Procedure, shortened: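 ELISA read-out of uPA 24 h after dosing human skin keratinocytes co-cultured with foreskin fibroblasts. Signal change fitted both ways relative to DMSO; sulforhodamine B on parallel cultures marks overt cytotoxicity.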

CD40, CD40 (gene 958) = assay: BSK_LPS_CD40: BioMAP Diversity Plus: LPS Assay for CD40 Biomarker Activity (AID 2283076); details: primary human HUVEC with PBMC; actives raise or lower the signal
Procedure, shortened: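 Using a multiplexed primary human co-culture (umbilical vein endothelium plus PBMC), CD40 was read by ELISA 24 h after dosing, with cytotoxicity tracked by sulforhodamine B staining of parallel cultures and activity fitted bidirectionally versus DMSO.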

[13] = read-out: E-selectin (Homo sapiens) (UniProt P16581); assay: BSK_LPS_Eselectin: BioMAP Diversity Plus: LPS Assay for Eselectin Biomarker Activity (AID 2283077); details: primary human HUVEC with PBMC; actives raise or lower the signal
Procedure, shortened: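 Dose chemical onto LPS-driven HUVEC/PBMC co-culture; after 24 h, run ELISA for E-selectin; fit up- and down-going responses relative to DMSO control.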

[14] = read-out: Interleukin-8 (IL8), CXCL8 (gene 3576); assay: BSK_LPS_IL8: BioMAP Diversity Plus: LPS Assay for Interleukin-8 (IL8) Biomarker Activity (AID 2283078); details: primary human HUVEC with PBMC; actives raise or lower the signal
Procedure, shortened: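 In this LPS system, chemical-treated human umbilical vein endothelium/PBMC co-cultures were harvested at 24 h for IL-8 ELISA.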

[15] = BSK_LPS_SRB: Viability Assessment in the BioMAP Diversity Plus: LPS Assay (AID 2283079); details: primary human HUVEC with PBMC;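 also: total protein by sulforhodamine B absorbance as a cytotoxicity measure; measured one day after compound addition; fitted in both directions against DMSO so loss or gain of signal counts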
Procedure, shortened: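 Cytotoxicity endpoint in human endothelial–PBMC co-culture: 24 h exposure, then SRB (0.1%) staining, 560 nm read.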

[16] = read-out: Monocyte Chemoattractant Protein-1 (MCP1), CCL2 (gene 6347); assay: BSK_LPS_MCP1: BioMAP Diversity Plus: LPS Assay for Monocyte Chemoattractant Protein-1 (MCP1) Biomarker Activity (AID 2283081); details: primary human HUVEC with PBMC; actives raise or lower the signal;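 as to AC50: secreted MCP-1 protein quantified by ELISA in culture supernatant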
Procedure, shortened: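 Values derive from bidirectional fitting against DMSO of ELISA-measured MCP-1 in a human primary endothelial and mononuclear cell co-culture, 24 h after chemical addition under LPS activation.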

[17] = BSK_LPS_PGE2: BioMAP Diversity Plus: LPS Assay for Prostaglandin E2 (PGE2) Biomarker Activity (AID 2283082); details: primary human HUVEC with PBMC; actives raise or lower the signal;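 as to AC50: secreted prostaglandin E2 measured by ELISA in LPS-stimulated co-culture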
Procedure, shortened: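 PGE2 release measured by ELISA in an LPS-activated co-culture of human umbilical vein endothelial cells and peripheral blood mononuclear cells, read at 24 h post-dosing. DMSO served as baseline for bidirectional curve fitting.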

[18] = read-out: Intercellular Adhesion Molecule 1 (ICAM1), ICAM1 (gene 3383); assay: BSK_KF3CT_ICAM1: BioMAP Diversity Plus: KF3CT Assay for Intercellular Adhesion Molecule 1 (ICAM1) Biomarker Activity (AID 2283067); details: primary human keratinocytes with fibroblasts; actives raise or lower the signal
Procedure, shortened: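 Bidirectional curve fitting against a DMSO baseline was applied to ICAM-1 ELISA signal from primary human skin co-cultures harvested 24 h after treatment, with SRB staining of parallel wells for overt cytotoxicity.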

[19] = read-out: Interleukin-1 alpha (IL1a), IL1A (gene 3552); assay: BSK_LPS_IL1a: BioMAP Diversity Plus: LPS Assay for Interleukin-1 alpha (IL1a) Biomarker Activity (AID 2283080); details: primary human HUVEC with PBMC; actives raise or lower the signal
Procedure, shortened: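 Primary human HUVEC and PBMC co-culture stimulated with LPS is dosed and harvested at 24 h. Both increases and decreases in ELISA-measured IL-1a are scored relative to DMSO.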

Chain of E-selectin (Homo sapiens) (P16581 whole entry, looked up): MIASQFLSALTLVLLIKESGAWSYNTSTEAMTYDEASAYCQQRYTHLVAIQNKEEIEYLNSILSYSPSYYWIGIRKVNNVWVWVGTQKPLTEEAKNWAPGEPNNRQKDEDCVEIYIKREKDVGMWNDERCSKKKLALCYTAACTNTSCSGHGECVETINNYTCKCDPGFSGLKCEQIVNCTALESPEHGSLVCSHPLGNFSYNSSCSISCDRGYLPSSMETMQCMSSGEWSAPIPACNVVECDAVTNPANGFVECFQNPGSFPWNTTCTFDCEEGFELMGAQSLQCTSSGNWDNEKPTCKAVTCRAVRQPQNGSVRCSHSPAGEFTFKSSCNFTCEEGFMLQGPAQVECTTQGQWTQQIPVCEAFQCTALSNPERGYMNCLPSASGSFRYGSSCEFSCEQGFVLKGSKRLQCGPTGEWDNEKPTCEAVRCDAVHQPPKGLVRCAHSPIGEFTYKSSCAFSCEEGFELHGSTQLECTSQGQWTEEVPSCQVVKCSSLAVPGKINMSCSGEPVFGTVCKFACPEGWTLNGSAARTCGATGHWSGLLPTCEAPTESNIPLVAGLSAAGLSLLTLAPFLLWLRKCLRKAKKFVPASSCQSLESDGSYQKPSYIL

Cn1c(=O)cc(Oc2ccc(F)cc2F)c2cnc(NCC(C)(C)O)nc21
outcome [1]: inactive
AC50 [2]: 1.12 µM (active)
AC50 [3]: 0.92 µM (active)
outcome [4]: inactive
outcome [5]: inactive
outcome [6]: inactive
outcome [7]: inactive
outcome [8]: inactive
outcome [9]: inactive
outcome [10]: inactive
outcome [11]: inactive
outcome [12]: inactive
outcome (CD40, CD40 (gene 958)): inactive
AC50 [13]: 3.35 µM (active)
AC50 [14]: 2.9 µM (active)
outcome [15]: inactive
AC50 [16]: 3.88 µM (active)
AC50 [17]: 1.76 µM (active)

CCN(C(=O)c1cc(C)cc(OC[C@H](C)Nc2ccncc2)c1)C(C)C
outcome [1]: inactive
outcome [2]: inactive
outcome [3]: inactive
outcome [4]: inactive
outcome [5]: inactive
outcome [6]: inactive
outcome [8]: inactive
outcome [9]: inactive
outcome [11]: inactive
AC50 [12]: 13.5 µM (active)
outcome (CD40, CD40 (gene 958)): inactive
outcome [13]: inactive
outcome [14]: inactive
outcome [15]: inactive
outcome [16]: inactive
outcome [17]: inactive

CCC(C)(C)C(=O)O[C@H]1C[C@@H](C)C=C2C=C[C@H](C)[C@H](CC[C@@H]3C[C@@H](O)CC(=O)O3)[C@H]21
outcome [1]: inactive
AC50 [3]: 33.9 µM (active)
AC50 [4]: 23.4 µM (active)
AC50 [18]: 31.2 µM (active)
AC50 [5]: 34.3 µM (active)
AC50 [6]: 34.8 µM (active)
AC50 [8]: 30.8 µM (active)
AC50 [9]: 31.4 µM (active)
AC50 [10]: 36.9 µM (active)
AC50 [11]: 31.6 µM (active)
AC50 [12]: 31.2 µM (active)
AC50 (CD40, CD40 (gene 958)): 6.52 µM (active)
AC50 [13]: 0.168 µM (active)
outcome [14]: inactive
AC50 [15]: 4.75 µM (active)
AC50 [16]: 30.5 µM (active)
outcome [17]: inactive

CC(=O)OC[C@H]1O[C@@](COC(C)=O)(O[C@H]2O[C@H](COC(C)=O)[C@@H](OC(C)=O)[C@H](OC(C)=O)[C@H]2OC(C)=O)[C@@H](OC(C)=O)[C@@H]1OC(C)=O
outcome [1]: inactive
outcome [2]: inactive
outcome [3]: inactive
outcome [4]: inactive
outcome [5]: inactive
outcome [6]: inactive
outcome [8]: inactive
outcome [9]: inactive
outcome [10]: inactive
outcome [11]: inactive
outcome [12]: inactive
outcome (CD40, CD40 (gene 958)): inactive
outcome [13]: inactive
outcome [14]: inactive
outcome [15]: inactive
outcome [16]: inactive
outcome [17]: inactive

CC(C)CC(C)(O)C#CC(C)(O)CC(C)C (stereo not drawn)
outcome [1]: inactive
outcome [2]: inactive
outcome [3]: inactive
outcome [4]: inactive
outcome [5]: inactive
outcome [6]: inactive
outcome [7]: inactive
outcome [8]: inactive
outcome [9]: inactive
outcome [11]: inactive
outcome [12]: inactive
outcome (CD40, CD40 (gene 958)): inactive
outcome [13]: inactive
outcome [14]: inactive
outcome [15]: inactive
outcome [16]: inactive
outcome [17]: inactive

O=c1n(CC2CO2)c(=O)n(CC2CO2)c(=O)n1CC1CO1 (stereo not drawn)
AC50 [1]: 15.5 µM (active)
AC50 [3]: 11.6 µM (active)
AC50 [4]: 22 µM (active)
outcome [18]: inactive
outcome [5]: inactive
outcome [6]: inactive
outcome [7]: inactive
outcome [8]: inactive
outcome [9]: inactive
outcome [10]: inactive
AC50 [11]: 20 µM (active)
outcome [12]: inactive
AC50 (CD40, CD40 (gene 958)): 16.3 µM (active)
AC50 [13]: 20 µM (active)
AC50 [14]: 10.8 µM (active)
AC50 [15]: 12.2 µM (active)
outcome [19]: inactive
AC50 [16]: 19.5 µM (active)
outcome [17]: inactive

Cc1ccc(O)cc1
outcome [1]: inactive
outcome [2]: inactive
outcome [3]: inactive
outcome [4]: inactive
outcome [5]: inactive
outcome [6]: inactive
outcome [8]: inactive
outcome [9]: inactive
outcome [10]: inactive
outcome [11]: inactive
outcome [12]: inactive
outcome (CD40, CD40 (gene 958)): inactive
outcome [13]: inactive
outcome [14]: inactive
outcome [15]: inactive
outcome [16]: inactive
AC50 [17]: 4.37 µM (active)

CCCCCCCCCCCCCCCO
outcome [1]: inactive
outcome [2]: inactive
outcome [3]: inactive
outcome [4]: inactive
outcome [5]: inactive
outcome [6]: inactive
outcome [8]: inactive
outcome [9]: inactive
outcome [10]: inactive
outcome [11]: inactive
outcome [12]: inactive
AC50 (CD40, CD40 (gene 958)): 33.6 µM (active)
outcome [13]: inactive
AC50 [14]: 31.1 µM (active)
AC50 [15]: 31.7 µM (active)
outcome [16]: inactive
outcome [17]: inactive
